Assay [1] is described as follows: A CellTox Green Cytotoxicity Assay to monitor cytotoxicity in HepG2 cells - 0 hour (AID 1224882). Also: nearly all actives have a fitted effect of over 35% in size. The conditions noted are these: CellTox Green fluorescence; series mostly up to 76.8 µM. The method in brief: (§1)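 HepG2 cells, 600/well, preincubated 5 h with CellTox Green dye, then exposed to Tox21 compounds in DMSO at 37 C for up to 40 h. Dead-cell DNA fluorescence read at the indicated time point.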

Assay [2] can be described thus: A CellTox Green Cytotoxicity Assay to monitor cytotoxicity in HepG2 cells - 32 hour (AID 1224883). Also: nearly all actives have a fitted effect of over 50% in size. Also: potency is read from the fitted curve at half-maximal effect. To be noted: CellTox Green fluorescence; series mostly up to 76.8 µM. The method in brief: as §1
Assay [3] is described as follows: A CellTox Green Cytotoxicity Assay to monitor cytotoxicity in HEK293 cells - 8 hour (AID 1224884). Also: nearly all actives have a fitted effect of over 35% in size. The conditions noted are these: CellTox Green fluorescence; series mostly up to 76.8 µM. The method in brief: (§2)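 HEK293 cells, 600/well, were preincubated 5 hours and then exposed to compounds at 37 C for up to 40 hours. A cell-impermeant cyanine dye staining dead-cell DNA was read by fluorescence at 0, 8, 16, 24, 32 and 40 h time points.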

The nature of assay [4]: qHTS RealTime-Glo MT Cell Viability Assay in HepG2 cells - 16 hour (AID 1224885). Also: nearly all actives have a fitted effect of over 50% in size. To be noted: RealTime-Glo luminescence; series mostly up to 76.8 µM. The gist of the method:
(§3)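 Viability was tracked continuously by NanoLuc luminescence from prosubstrate reduced by living HepG2 cells, at successive time points over 40 h of compound exposure. Cells with reagent were preincubated 5 h at 37 °C before compound addition.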
Background: In qHTS, concentration-response curves come from the screen itself.

Assay [5] is described as follows: qHTS RealTime-Glo MT Cell Viability Assay in HEK293 cells - 8 hour (AID 1224887). Also: top concentration of the series differs between compounds; nearly all actives have a fitted effect of over 50% in size. The conditions noted are these: RealTime-Glo luminescence; series mostly up to 76.8 µM. The gist of the method: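 600 cells/well were plated with the nonlytic NanoLuc/prosubstrate reagent, pre-incubated 5 h, then given 23 nL of compound in DMSO. Incubation at 37 C for 40 h, with luminescence from viable-cell-reduced substrate read repeatedly from 0 h.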

A short description of assay [6]: A CellTox Green Cytotoxicity Assay to monitor cytotoxicity in HepG2 cells - 8 hour (AID 1224890). Also: nearly all actives have a fitted effect of over 45% in size. To be noted: CellTox Green fluorescence; series mostly up to 76.8 µM. The gist of the method: as §1
Assay [7] in a line: qHTS assay to identify small molecule antagonists of the estrogen receptor alpha (ER-alpha) signaling pathway using the BG1 cell line in the presence of 0.1 nM 17-beta-estradiol - cell viability counter screen (AID 1259241). Also: nearly all actives have a fitted effect of over 40% in size. The conditions noted are these: VM7Luc4E2 (BG1) viability, CellTiter-Fluor protease, 22 h, 0.1 nM estradiol agonist added; series mostly up to 92.4 µM. The method in brief:
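Viability in VM7Luc4E2 cells after 22 hr compound exposure under 0.1 nM 17beta-estradiol stimulation, by CellTiter-Fluor.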

Assay [8] in a line: qHTS assay to identify small molecule antagonists of the androgen receptor (AR) signaling pathway using the MDA cell line in the presence of 0.5 nM R1881 - cell viability counter screen (AID 1259242). Also: nearly all actives have a fitted effect of over 45% in size. To be noted: MDA-kb2 viability, CellTiter-Fluor protease fluorescence, 16 h; series mostly up to 92.4 µM. The gist of the method:
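MDA-kb2 cells (MMTV-luciferase, AR/GR responsive) were treated with compounds plus 0.5 nM R1881 (final) for 16 hr at 37C, 0% CO2. Viability was then read in the same wells as live-cell protease fluorescence (CellTiter-Fluor, 30 min).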

In assay [9] the target is Estrogen receptor (Homo sapiens) (UniProt P03372). The assay can be described thus: qHTS assay to identify small molecule antagonists of the estrogen receptor alpha (ER-alpha) signaling pathway using the BG1 cell line in the presence of 0.1 nM 17-beta-estradiol (AID 1259244). Also: nearly all actives have a fitted effect of over 50% in size. The conditions noted are these: VM7Luc4E2 (BG1) ERE-luciferase, antagonist mode, 0.1 nM E2, 22 h; series mostly up to 42.5 µM. The gist of the method:
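VM7Luc4E2 cells (endogenous full-length ER-alpha, 4×ERE-luciferase), kept 5 days in phenol red-free, charcoal-stripped FBS medium; 4,000 cells/well. Compounds added with 0.1 nM (final) 17beta-estradiol, 22 hr at 37C; luminescence read with ONE-Glo after 30 min.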

Assay [10] can be described thus: qHTS assay to identify small molecule HDAC inhibitors (AID 1259364). Also: nearly all actives have a fitted effect of over 45% in size. Also: potency is read from the fitted curve at half-maximal effect. The conditions noted are these: HCT-116 HDAC-Glo I/II luminescence, 2 h; series mostly up to 92.4 µM. The gist of the method:
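Wild-type HCT-116 cells, plated overnight at 37 C, exposed to compounds 2 hr at 37 C; luminogenic HDAC-Glo substrate then added 30 min at room temperature. Luminescence reports relative endogenous class I/II HDAC activity.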

Assay [11] is described as follows: qHTS assay to identify small molecule agonists of the sonic hedgehog signaling (Shh) pathway - cell viability counter screen (AID 1259366). Also: nearly all actives have a fitted effect of over 50% in size. Also: potency is read from the fitted curve at half-maximal effect. To be noted: NIH/3T3 Gli1-Luc viability, CellTiter-Fluor, 24 h; series mostly up to 92.4 µM. The gist of the method:
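Stable Gli1-Luc NIH/3T3 clone, 2,000 cells/well. Compound exposure 24hr at 37C. Read-out: CellTiter-Fluor fluorescence.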

The nature of assay [12]: qHTS assay to identify small molecule agonists of the sonic hedgehog signaling (Shh) pathway (AID 1259368; calls by dose curve; also: nearly all actives have a fitted effect of over 15% in size). To be noted: NIH/3T3 Gli1-Luc reporter, luciferase, 24 h, hits give high values; series mostly up to 92.4 µM. The gist of the method: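 NIH/3T3-derived 3T3Gli1-Luc cells with stably integrated Gli1-driven firefly luciferase, 2,000 cells/well, compounds added after 4 hr. Incubated 24 hr at 37C, 5% CO2; luminescence read after 30 min with luciferase reagent at room temperature.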

Assay [13] can be described thus: A CellTox Green Cytotoxicity Assay to monitor cytotoxicity in HEK293 cells - 32 hour (AID 1224881). Also: nearly all actives have a fitted effect of over 40% in size. The conditions noted are these: CellTox Green fluorescence; series mostly up to 76.8 µM. The method in brief:
as §2

Assay [14] is described as follows: A CellTox Green Cytotoxicity Assay to monitor cytotoxicity in HEK293 cells - 16 hour (AID 1224888). Also: nearly all actives have a fitted effect of over 35% in size. The conditions noted are these: CellTox Green fluorescence; series mostly up to 76.8 µM. The gist of the method: as §2
Assay [15] is described as follows: qHTS RealTime-Glo MT Cell Viability Assay in HepG2 cells - 0 hour (AID 1224889). Also: nearly all actives have a fitted effect of over 50% in size. The conditions noted are these: RealTime-Glo luminescence; series mostly up to 76.8 µM. The gist of the method: as §3
Assay [16] in a line: qHTS assay to identify small molecule HDAC inhibitors - cell viability counter screen (AID 1259365). Also: nearly all actives have a fitted effect of over 50% in size. The conditions noted are these: HCT-116 viability, CellTiter-Glo ATP luminescence, 2 h; series mostly up to 92.4 µM. The gist of the method:
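Cytotoxicity was gauged in wild-type HCT-116 cells after a brief 2hr treatment with DMSO-dissolved compounds at 37C and 5% CO2, using CellTiter-Glo luminescence developed for 30min at room temperature.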

The nature of assay [17]: qHTS assay to identify small molecule antagonists of the sonic hedgehog signaling (Shh) pathway - cell viability counter screen (AID 1259367). Also: nearly all actives have a fitted effect of over 55% in size. Also: potency is read from the fitted curve at half-maximal effect. The conditions noted are these: NIH/3T3 Gli1-Luc viability, CellTiter-Fluor, 24 h; series mostly up to 92.4 µM. The method in brief:
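NIH/3T3-derived Gli1-Luc reporter cells (2,000 per well) rested 4 hr at 37 C, then received DMSO compounds plus conditioned medium. After 23 hr of treatment, CellTiter-Fluor was added for 1 hr at 37C and fluorescence read.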

Assay [18] is described as follows: qHTS RealTime-Glo MT Cell Viability Assay in HEK293 cells - 24 hour (AID 1224886). The conditions noted are these: RealTime-Glo luminescence; series mostly up to 76.8 µM. The method in brief: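 Viability tracked continuously by luminescence as live cells reduce a prosubstrate for NanoLuc; HEK293 cells preincubated 5 h, compound-treated at 37 C, and read at 0, 8, 16, 24, 32 and 40 h.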

Assay [19] is described as follows: qHTS assay to identify small molecule phospholipidosis (PLD) inducers (AID 1259344; active = well fitted curve in the direction sought with a large enough effect; an effect the other way counts as inactive or inconclusive). The conditions noted are these: HepG2 phospholipidosis, LipidTOX Red imaging, 24 h; series mostly up to 38.3 µM. The gist of the method: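 HepG2 cells on collagen I, attached 4 h at 37 C, were co-treated with compound and LipidTOX Red dye for 24 h at 37 C, then fixed with paraformaldehyde plus Hoechst 33342 and imaged by high-content microscopy for phospholipid accumulation.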

Here are results for six molecules from PubChem BioAssay (Tox21).

Inconclusive results are not listed. The source made the active and inactive calls. Unless noted, calls follow the shape of the dose curve; as a rule, active = well fitted curve in the direction sought with a large enough effect in the repeat runs; inconclusive = weak or mixed curves; inactive = no such curve, though single readings can be large; an effect the other way counts as inactive or inconclusive.

Chain of Estrogen receptor (Homo sapiens) (P03372 whole entry, looked up): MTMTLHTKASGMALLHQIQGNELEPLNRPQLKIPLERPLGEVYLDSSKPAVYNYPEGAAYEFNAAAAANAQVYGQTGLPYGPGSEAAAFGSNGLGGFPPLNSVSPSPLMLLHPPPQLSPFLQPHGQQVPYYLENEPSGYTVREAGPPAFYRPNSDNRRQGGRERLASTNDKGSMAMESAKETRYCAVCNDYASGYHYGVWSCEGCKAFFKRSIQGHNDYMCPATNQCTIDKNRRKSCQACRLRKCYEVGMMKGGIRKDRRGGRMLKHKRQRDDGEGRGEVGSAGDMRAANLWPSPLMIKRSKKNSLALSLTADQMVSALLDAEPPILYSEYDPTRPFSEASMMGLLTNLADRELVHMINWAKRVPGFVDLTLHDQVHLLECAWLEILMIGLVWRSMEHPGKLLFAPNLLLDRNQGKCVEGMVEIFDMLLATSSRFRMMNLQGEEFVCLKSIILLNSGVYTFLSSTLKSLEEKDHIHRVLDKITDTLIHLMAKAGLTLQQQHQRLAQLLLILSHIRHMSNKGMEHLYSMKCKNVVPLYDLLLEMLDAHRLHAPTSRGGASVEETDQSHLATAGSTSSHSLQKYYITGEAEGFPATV

With `CCCOC(C(=O)OC1CCN(C)CC1)(c1ccccc1)c1ccccc1`, the Potency result in assay [1], in assay [3], in [4], in [5], in assay [6] and in assay [7] was “inactive” in each case. In addition, the Potency entry in [8], in assay [9] and in [10] was “inactive” throughout. Further, the Potency in [2] was 21.3 µM (active); in assay [11] it was 13.3 µM (active). In addition, in assay [12], the outcome was inactive.
Turning to `O=C(Nc1ccccc1)c1ccccc1O`, the Potency result in [13], in assay [3], in assay [4], in assay [5], in assay [14] and in [15] was “inactive” in each case. In addition, the Potency result in assay [6], in [7], in [9] and in assay [16] was “inactive” each time. Besides, the Potency in [10] is 8.63 µM (active); in assay [17], 61.1 µM (active). In assay [12], the outcome was inactive.
Take `C[C@H](CCC(=O)O)[C@H]1CC[C@H]2[C@@H]3CC[C@@H]4C[C@H](O)CC[C@]4(C)[C@H]3C[C@H](O)[C@]12C`: the Potency entry in assay [1], in [2], in assay [4], in assay [18], in assay [15] and in assay [6] was “inactive” in each case. Moreover, the Potency result in [7], in assay [8], in assay [9], in assay [19], in assay [10] and in assay [16] was “inactive” each time. Also, the molecule was classed as inactive in assay [12].
For the molecule `CCCCCCCCCCO[C@@H]1O[C@H](CO)[C@@H](O)[C@H](O)[C@H]1O`, the Potency result in assay [1], in [2], in assay [3], in [4], in [5] and in assay [14] was “inactive” throughout. The Potency result in assay [15], in assay [6], in assay [7], in assay [8], in assay [9] and in assay [10] was “inactive” in each case. Further, the Potency result in assay [16], in assay [11] and in assay [17] was “inactive” throughout. The result in [12] was inactive.
Turning to `CCCCCCCCCCCCN1CCCCCC1=O`, the Potency entry in assay [13], in assay [4], in assay [14], in assay [15], in [7] and in [8] was “inactive” each time. The Potency result in [10], in assay [16], in assay [11] and in assay [17] was “inactive” in each case. Also, in assay [12], the molecule was classed as inactive.
In the case of `CCOC(=O)Cc1cccc2ccccc12`, the Potency entry in assay [13], in assay [3], in assay [4], in assay [18], in [5] and in assay [7] was “inactive” in each case. For the same molecule, the Potency entry in assay [8], in [9], in assay [10], in assay [16], in [11] and in assay [17] was “inactive” in each case. In [12], the outcome was inactive.
